# Results taken from ChEMBL document CHEMBL1961873, “Compounds: GSK PKIS; Assays: Nanosyn kinase panel” (2012).
# How the values were obtained:
# [1] = target: Sphingosine kinase 1 (Homo sapiens) (UniProt Q9NYA1); settings: at 1 µM;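 further: mean SPHK1 inhibition value reported from the GSK PKIS kinase panel screen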
# [2] = target: T1, Sphingosine kinase 2 (Homo sapiens) (UniProt Q9NRA0); settings: at 0.1 µM
# T1 sequence (whole entry): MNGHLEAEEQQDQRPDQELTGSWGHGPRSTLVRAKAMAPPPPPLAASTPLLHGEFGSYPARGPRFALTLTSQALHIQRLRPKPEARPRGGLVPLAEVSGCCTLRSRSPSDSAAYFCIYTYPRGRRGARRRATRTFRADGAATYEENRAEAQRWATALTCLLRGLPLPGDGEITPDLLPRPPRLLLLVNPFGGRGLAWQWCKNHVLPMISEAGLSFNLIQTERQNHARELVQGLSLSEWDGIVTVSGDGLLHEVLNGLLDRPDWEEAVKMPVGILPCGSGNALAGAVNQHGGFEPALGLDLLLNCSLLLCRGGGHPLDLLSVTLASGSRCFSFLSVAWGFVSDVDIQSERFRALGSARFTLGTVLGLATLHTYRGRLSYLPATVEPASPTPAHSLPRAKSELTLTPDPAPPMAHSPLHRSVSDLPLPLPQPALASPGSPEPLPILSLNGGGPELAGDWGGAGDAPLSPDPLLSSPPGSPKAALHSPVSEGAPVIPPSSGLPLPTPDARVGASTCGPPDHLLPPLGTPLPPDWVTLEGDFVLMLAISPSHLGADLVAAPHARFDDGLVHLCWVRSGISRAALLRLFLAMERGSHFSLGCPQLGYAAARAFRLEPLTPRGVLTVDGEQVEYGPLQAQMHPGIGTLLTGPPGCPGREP
# [3] = target: T1, Sphingosine kinase 2 (Homo sapiens); settings: at 1 µM
# [4] = target: Casein kinase II subunit alpha (Homo sapiens) (UniProt P68400); settings: at 0.1 µM
# Sequence of Casein kinase II subunit alpha (Homo sapiens) (P68400 whole entry, looked up): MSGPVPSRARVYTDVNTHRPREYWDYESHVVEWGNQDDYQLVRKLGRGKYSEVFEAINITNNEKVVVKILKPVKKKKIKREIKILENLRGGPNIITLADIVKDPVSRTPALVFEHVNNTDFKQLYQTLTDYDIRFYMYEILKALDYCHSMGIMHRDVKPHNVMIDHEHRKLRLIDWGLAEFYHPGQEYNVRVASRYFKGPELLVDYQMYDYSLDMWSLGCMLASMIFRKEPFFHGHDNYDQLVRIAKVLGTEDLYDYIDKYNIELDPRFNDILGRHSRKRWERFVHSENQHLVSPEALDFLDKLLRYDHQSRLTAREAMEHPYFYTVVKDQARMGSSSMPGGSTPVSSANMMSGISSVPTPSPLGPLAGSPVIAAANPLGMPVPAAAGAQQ
# [5] = target: Casein kinase II subunit alpha (Homo sapiens) (UniProt P68400); settings: at 1 µM
# [6] = target: T2, Inhibitor of nuclear factor kappa-B kinase subunit alpha (Homo sapiens) (UniProt O15111); settings: at 0.1 µM
# T2 sequence (whole entry): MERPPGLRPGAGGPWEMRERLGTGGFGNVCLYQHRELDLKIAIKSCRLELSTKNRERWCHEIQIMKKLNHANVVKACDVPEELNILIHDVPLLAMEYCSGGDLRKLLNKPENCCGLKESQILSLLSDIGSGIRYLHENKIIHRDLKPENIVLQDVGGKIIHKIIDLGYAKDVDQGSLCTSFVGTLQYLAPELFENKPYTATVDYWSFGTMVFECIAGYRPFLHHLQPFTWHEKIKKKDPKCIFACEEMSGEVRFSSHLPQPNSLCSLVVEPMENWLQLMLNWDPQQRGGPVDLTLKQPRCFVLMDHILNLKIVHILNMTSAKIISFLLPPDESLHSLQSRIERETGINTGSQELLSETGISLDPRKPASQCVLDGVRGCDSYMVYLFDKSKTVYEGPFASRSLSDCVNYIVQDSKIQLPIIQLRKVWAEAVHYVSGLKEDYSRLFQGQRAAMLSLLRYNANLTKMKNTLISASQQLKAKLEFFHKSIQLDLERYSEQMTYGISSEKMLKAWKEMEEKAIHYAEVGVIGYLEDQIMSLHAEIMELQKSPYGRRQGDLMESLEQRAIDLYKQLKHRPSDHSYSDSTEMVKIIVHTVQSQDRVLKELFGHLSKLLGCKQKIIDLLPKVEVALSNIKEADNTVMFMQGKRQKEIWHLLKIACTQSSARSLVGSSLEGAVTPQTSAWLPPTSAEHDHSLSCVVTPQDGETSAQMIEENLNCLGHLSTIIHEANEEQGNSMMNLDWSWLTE
# [7] = target: T2, Inhibitor of nuclear factor kappa-B kinase subunit alpha (Homo sapiens); settings: at 1 µM
# [8] = target: T3, Inhibitor of nuclear factor kappa-B kinase subunit beta (Homo sapiens) (UniProt O14920); settings: at 0.1 µM
# T3 sequence (whole entry): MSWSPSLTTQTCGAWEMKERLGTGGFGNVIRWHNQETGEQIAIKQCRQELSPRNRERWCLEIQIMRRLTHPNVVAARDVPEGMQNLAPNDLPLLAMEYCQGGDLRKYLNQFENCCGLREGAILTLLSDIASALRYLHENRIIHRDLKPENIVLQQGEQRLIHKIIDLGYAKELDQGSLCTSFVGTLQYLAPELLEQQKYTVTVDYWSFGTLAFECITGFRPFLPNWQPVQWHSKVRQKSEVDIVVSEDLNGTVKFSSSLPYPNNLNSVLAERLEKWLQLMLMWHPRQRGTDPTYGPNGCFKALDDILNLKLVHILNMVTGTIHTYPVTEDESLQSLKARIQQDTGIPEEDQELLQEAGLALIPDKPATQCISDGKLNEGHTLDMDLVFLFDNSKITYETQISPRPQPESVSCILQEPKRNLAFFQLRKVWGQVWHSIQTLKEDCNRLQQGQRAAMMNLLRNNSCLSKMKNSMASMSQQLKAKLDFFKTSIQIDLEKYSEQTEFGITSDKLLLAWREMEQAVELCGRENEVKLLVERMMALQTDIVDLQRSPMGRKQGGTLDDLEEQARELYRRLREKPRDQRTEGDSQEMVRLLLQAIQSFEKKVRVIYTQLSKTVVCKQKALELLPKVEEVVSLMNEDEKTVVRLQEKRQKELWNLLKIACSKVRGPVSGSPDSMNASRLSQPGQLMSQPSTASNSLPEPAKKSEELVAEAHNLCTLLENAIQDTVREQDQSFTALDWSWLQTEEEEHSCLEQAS
# [9] = target: T3, Inhibitor of nuclear factor kappa-B kinase subunit beta (Homo sapiens); settings: at 1 µM
# [10] = target: T4, Inhibitor of nuclear factor kappa-B kinase subunit epsilon (Homo sapiens) (UniProt Q14164); settings: at 0.1 µM
# T4 sequence (whole entry): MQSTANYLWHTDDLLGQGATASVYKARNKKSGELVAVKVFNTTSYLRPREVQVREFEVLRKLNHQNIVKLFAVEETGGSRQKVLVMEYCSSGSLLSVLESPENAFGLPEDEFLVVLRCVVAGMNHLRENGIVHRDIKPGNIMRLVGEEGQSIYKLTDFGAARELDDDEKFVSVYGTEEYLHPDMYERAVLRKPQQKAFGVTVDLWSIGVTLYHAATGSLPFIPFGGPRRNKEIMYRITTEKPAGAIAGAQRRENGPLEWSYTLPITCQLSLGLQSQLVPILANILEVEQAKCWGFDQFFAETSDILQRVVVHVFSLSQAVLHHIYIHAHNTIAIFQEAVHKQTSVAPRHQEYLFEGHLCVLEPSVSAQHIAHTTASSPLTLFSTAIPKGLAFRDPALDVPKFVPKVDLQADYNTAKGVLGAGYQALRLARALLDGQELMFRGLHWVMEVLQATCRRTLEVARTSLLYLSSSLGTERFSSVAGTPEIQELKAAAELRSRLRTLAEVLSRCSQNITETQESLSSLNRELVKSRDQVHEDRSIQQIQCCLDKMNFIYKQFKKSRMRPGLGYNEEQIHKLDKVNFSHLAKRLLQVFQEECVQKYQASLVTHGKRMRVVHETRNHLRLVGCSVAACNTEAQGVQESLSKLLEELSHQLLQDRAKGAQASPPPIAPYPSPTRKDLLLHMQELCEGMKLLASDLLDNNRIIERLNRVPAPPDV
# [11] = target: T4, Inhibitor of nuclear factor kappa-B kinase subunit epsilon (Homo sapiens); settings: at 1 µM
# [12] = target: T5, Serine/threonine-protein kinase Nek1 (Homo sapiens) (UniProt Q96PY6); settings: at 0.1 µM
# T5 sequence (whole entry): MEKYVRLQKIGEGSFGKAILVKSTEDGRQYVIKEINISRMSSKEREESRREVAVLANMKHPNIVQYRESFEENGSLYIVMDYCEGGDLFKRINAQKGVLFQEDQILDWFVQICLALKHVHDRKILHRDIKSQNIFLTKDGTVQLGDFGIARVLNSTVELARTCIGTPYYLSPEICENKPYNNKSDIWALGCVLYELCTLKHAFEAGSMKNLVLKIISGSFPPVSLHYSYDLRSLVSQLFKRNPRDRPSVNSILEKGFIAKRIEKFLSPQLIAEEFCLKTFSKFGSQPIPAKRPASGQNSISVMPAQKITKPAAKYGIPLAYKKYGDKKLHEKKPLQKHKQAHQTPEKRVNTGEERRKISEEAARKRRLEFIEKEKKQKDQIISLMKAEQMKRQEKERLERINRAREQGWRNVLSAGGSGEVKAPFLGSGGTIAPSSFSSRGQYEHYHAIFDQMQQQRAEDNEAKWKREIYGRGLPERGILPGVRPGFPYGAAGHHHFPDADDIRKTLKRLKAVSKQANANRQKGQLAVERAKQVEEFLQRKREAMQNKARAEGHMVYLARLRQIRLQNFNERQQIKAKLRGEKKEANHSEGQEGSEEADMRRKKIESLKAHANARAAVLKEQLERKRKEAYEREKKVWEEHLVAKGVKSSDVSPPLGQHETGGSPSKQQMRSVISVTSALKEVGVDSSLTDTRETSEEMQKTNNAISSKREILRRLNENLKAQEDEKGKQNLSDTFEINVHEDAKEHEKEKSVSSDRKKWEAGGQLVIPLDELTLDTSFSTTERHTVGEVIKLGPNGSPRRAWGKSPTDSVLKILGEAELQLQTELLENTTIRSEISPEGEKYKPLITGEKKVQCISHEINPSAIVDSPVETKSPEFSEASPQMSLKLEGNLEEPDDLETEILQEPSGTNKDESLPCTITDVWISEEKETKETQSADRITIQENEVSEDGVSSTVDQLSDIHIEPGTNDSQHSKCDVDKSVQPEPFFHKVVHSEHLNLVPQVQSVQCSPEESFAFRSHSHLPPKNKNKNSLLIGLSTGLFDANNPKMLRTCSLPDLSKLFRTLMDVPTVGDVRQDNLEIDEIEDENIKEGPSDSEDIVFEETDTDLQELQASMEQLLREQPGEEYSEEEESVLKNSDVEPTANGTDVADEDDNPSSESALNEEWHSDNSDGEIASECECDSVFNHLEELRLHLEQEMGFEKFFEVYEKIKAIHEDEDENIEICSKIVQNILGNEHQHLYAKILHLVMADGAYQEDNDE
# [13] = target: T5, Serine/threonine-protein kinase Nek1 (Homo sapiens); settings: at 1 µM
# [14] = target: T6, Serine/threonine-protein kinase Nek2 (Homo sapiens) (UniProt P51955); settings: at 0.1 µM
# T6 sequence (whole entry): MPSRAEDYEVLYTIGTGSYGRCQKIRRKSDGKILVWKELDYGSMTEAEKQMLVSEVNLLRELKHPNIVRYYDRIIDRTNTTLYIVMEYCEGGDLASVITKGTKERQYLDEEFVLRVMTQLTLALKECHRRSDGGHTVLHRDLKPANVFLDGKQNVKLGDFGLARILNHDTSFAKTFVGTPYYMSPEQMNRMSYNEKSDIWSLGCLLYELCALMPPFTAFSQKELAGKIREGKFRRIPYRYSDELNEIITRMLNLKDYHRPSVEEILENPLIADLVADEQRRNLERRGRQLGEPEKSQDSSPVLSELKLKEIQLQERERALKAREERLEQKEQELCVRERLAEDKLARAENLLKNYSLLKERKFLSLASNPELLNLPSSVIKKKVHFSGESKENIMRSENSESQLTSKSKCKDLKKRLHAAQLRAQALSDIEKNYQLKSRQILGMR
# [15] = target: T6, Serine/threonine-protein kinase Nek2 (Homo sapiens); settings: at 1 µM
# [16] = target: Serine/threonine-protein kinase Nek6 (Homo sapiens) (UniProt Q9HC98); settings: at 0.1 µM
# Sequence of Serine/threonine-protein kinase Nek6 (Homo sapiens) (Q9HC98 whole entry): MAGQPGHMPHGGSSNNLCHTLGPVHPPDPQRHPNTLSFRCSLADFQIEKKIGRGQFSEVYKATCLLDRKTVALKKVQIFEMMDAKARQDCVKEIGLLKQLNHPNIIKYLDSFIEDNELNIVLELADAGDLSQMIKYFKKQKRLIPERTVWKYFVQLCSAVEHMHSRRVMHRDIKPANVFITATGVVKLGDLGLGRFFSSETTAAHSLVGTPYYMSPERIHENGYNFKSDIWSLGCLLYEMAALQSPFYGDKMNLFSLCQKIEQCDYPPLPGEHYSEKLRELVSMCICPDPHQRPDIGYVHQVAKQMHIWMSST
# [17] = target: Serine/threonine-protein kinase Nek6 (Homo sapiens) (UniProt Q9HC98); settings: at 1 µM
# [18] = target: Serine/threonine-protein kinase Nek7 (Homo sapiens) (UniProt Q8TDX7); settings: at 0.1 µM
# Sequence of Serine/threonine-protein kinase Nek7 (Homo sapiens) (Q8TDX7 whole entry, looked up): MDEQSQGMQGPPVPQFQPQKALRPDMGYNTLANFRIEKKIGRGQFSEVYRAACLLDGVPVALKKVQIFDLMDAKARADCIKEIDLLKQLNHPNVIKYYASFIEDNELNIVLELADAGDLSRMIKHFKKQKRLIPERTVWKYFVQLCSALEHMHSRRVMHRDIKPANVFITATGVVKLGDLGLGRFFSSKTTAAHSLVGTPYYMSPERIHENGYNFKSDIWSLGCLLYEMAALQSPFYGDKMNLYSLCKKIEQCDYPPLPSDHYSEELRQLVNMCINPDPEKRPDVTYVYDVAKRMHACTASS
# [19] = target: Serine/threonine-protein kinase Nek7 (Homo sapiens) (UniProt Q8TDX7); settings: at 1 µM
# [20] = target: T7, Serine/threonine-protein kinase Nek9 (Homo sapiens) (UniProt Q8TD19); settings: at 0.1 µM;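 further: reported value is the mean percent inhibition of NEK9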
# T7 sequence (whole entry): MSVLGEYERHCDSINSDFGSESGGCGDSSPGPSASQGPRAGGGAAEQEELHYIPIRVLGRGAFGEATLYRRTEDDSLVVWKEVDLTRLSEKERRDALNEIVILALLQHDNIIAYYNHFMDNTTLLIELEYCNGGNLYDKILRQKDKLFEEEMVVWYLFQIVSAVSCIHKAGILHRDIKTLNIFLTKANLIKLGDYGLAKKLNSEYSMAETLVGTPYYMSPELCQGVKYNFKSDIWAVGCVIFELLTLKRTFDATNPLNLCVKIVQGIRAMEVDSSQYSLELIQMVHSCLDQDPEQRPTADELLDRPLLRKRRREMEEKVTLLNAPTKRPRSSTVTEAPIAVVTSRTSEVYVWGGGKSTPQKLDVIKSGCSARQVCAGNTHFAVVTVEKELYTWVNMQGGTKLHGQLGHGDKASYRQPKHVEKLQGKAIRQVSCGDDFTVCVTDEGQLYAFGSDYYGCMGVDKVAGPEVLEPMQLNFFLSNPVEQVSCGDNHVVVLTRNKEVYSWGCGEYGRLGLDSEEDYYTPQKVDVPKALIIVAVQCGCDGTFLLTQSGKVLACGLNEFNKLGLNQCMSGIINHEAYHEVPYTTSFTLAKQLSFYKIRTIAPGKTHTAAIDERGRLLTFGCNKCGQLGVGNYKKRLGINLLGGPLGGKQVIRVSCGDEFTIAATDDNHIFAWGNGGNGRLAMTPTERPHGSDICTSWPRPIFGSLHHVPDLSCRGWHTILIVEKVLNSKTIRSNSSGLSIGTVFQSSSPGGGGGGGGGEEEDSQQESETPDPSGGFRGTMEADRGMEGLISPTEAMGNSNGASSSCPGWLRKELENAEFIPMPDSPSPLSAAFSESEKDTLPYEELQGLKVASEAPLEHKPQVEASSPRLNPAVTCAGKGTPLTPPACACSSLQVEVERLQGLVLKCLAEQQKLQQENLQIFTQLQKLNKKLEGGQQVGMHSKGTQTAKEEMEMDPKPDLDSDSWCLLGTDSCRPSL
# Sequence of Sphingosine kinase 1 (Homo sapiens) (Q9NYA1 whole entry): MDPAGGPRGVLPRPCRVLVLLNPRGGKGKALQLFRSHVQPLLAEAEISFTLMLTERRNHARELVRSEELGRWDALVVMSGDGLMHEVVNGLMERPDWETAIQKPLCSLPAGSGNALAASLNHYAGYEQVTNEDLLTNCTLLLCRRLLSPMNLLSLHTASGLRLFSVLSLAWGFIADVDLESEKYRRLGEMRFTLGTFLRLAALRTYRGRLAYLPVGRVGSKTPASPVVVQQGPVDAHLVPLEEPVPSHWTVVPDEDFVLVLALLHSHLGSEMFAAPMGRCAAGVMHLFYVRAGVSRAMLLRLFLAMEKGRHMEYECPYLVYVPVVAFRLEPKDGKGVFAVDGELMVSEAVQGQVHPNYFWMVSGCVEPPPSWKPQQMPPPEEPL
smiles,measurement,setting,value
CNC(=O)c1cncc(/C=C/c2ccccc2C)c1,inhibition,[1],1.15%
same,inhibition,[2],0%
same,inhibition,[3],0%
same,inhibition,[4],4.87%
same,inhibition,[5],7.63%
same,inhibition,[6],1.86%
same,inhibition,[7],2.32%
same,inhibition,[8],3.58%
same,inhibition,[9],5.04%
same,inhibition,[10],5.9%
same,inhibition,[11],5.71%
same,inhibition,[12],2.13%
same,inhibition,[13],4.28%
same,inhibition,[14],4.96%
same,inhibition,[15],5.88%
same,inhibition,[16],1.4%
same,inhibition,[17],3.73%
same,inhibition,[18],1.08%
same,inhibition,[19],4.03%
same,inhibition,[20],3.46%
